Test results taken from PubChem BioAssay AID1159580 (chemical genetic matrix, 2015).
Where “and” joins values, the source holds several entries; their conditions need not be identical. Equal values may be shown once. The whole screen tested about 5,500 compounds, of which about 2,000 (36%) were called active. Not shown: some 18% with an inconclusive outcome. No stated cut-off is given here; in the data, active means normalized growth mostly below about 0.91 (no sharp cut-off); inconclusive means no clear call, values can overlap the other calls; inactive means mostly above about 0.92. Some of the results follow.

Assay: chemical genetic growth profiling, strain panel (AID 1159580);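 further: tested at 20 µM; growth read once vehicle control cultures reached saturation at 30 °C; 1 = growth at the plate median or of vehicle wells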
Settings: growth OD
[1] = S. cerevisiae deletion strains, locus YGR078C, strain PAC10, stronger effect = lower value

Measured: normalized growth

CC1CC2C3CCC4=CC(=O)C=CC4(C)C3(F)C(O)CC2(C)C1(O)C(=O)CO (stereo not given)
inactive: S. cerevisiae deletion strains, locus YAL040C, strain CLN3, stronger effect = lower value 0.987 | S. cerevisiae deletion strains, locus YDR363W, strain ESC2, stronger effect = lower value 0.955 | S. cerevisiae deletion strains, locus YER002W, strain NOP16, stronger effect = lower value 1 | [1] 1.02 | S. cerevisiae deletion strains, locus YNL175C, strain NOP13, stronger effect = lower value 1.01 | S. cerevisiae deletion strains, locus YNL197C, strain WHI3, stronger effect = lower value 0.999 | S. cerevisiae deletion strains, locus YNL224C, strain SQS1, stronger effect = lower value 1.01 | S. cerevisiae deletion strains, locus YOR083W, strain WHI5 (second series), stronger effect = lower value 1.01

O=C(OCC(O)CO)c1ccccc1Nc1ccnc2cc(Cl)ccc12 (stereo not given)
inactive: S. cerevisiae deletion strains, locus YAL013W, strain DEP1, stronger effect = lower value 0.996 | S. cerevisiae deletion strains, locus YBR021W, strain FUR4, stronger effect = lower value 1.01 | S. cerevisiae deletion strains, locus YBR229C, strain ROT2, stronger effect = lower value 0.994 | S. cerevisiae deletion strains, locus YCL029C, strain bik1, stronger effect = lower value 0.961 | S. cerevisiae deletion strains, locus YDL035C, strain GPR1, stronger effect = lower value 1.01 | S. cerevisiae deletion strains, locus YDL074C, strain BRE1, stronger effect = lower value 0.978 | S. cerevisiae deletion strains, locus YDL101C, strain DUN1, stronger effect = lower value 0.98 | S. cerevisiae deletion strains, locus YDL134C, strain PPH21, stronger effect = lower value 0.999 | S. cerevisiae deletion strains, locus YDL185W, strain tfp1, stronger effect = lower value 0.978 | S. cerevisiae deletion strains, locus YDL192W, strain arf1, stronger effect = lower value 0.99 | S. cerevisiae deletion strains, locus YDR101C, strain arx1, stronger effect = lower value 0.988 | S. cerevisiae deletion strains, locus YDR150W, strain NUM1, stronger effect = lower value 0.98 | S. cerevisiae deletion strains, locus YDR162C, strain NBP2, stronger effect = lower value 0.992 | S. cerevisiae deletion strains, locus YDR318W, strain mcm21, stronger effect = lower value 0.977 | S. cerevisiae deletion strains, locus YDR388W, stronger effect = lower value 0.997 | S. cerevisiae deletion strains, locus YDR502C, strain sam2, stronger effect = lower value 0.975 | S. cerevisiae deletion strains, locus YEL061C, strain CIN8, stronger effect = lower value 0.997 | S. cerevisiae deletion strains, locus YER110C, stronger effect = lower value 0.978 | S. cerevisiae deletion strains, locus YER155C, strain BEM2, stronger effect = lower value 0.988 | S. cerevisiae deletion strains, locus YER167W, strain BCK2, stronger effect = lower value 0.986 | S. cerevisiae deletion strains, locus YGL078C, strain dbp3, stronger effect = lower value 0.995 | S. cerevisiae deletion strains, locus YGL086W, strain mad1, stronger effect = lower value 0.999 | S. cerevisiae deletion strains, locus YGL248W, strain PDE1, stronger effect = lower value 0.983 | [1] 0.962 | S. cerevisiae deletion strains, locus YGR135W, strain pre9, stronger effect = lower value 0.974 | S. cerevisiae deletion strains, locus YGR229C, strain SMI1, stronger effect = lower value 0.981 | S. cerevisiae deletion strains, locus YGR252W, strain gcn5, stronger effect = lower value 1.06 | S. cerevisiae deletion strains, locus YHR030C, strain SLT2, stronger effect = lower value 0.991 and 0.957 | S. cerevisiae deletion strains, locus YHR079C, strain IRE1 (second series), stronger effect = lower value 0.989 | S. cerevisiae deletion strains, locus YHR079C, strain IRE1, stronger effect = lower value 0.969 | S. cerevisiae deletion strains, locus YHR094C, strain hxt1, stronger effect = lower value 0.979 | S. cerevisiae deletion strains, locus YHR129C, strain ARP1, stronger effect = lower value 0.981 | S. cerevisiae deletion strains, locus YHR200W, strain rpn10, stronger effect = lower value 0.987 | S. cerevisiae deletion strains, locus YIL066C, strain RNR3, stronger effect = lower value 0.98 | S. cerevisiae deletion strains, locus YIL073C, strain SPO22, stronger effect = lower value 0.925 | S. cerevisiae deletion strains, locus YIL125W, strain kgd1, stronger effect = lower value 0.991 | S. cerevisiae deletion strains, locus YIR030C, strain dcg1, stronger effect = lower value 0.988 | S. cerevisiae deletion strains, locus YJL095W, strain BCK1, stronger effect = lower value 0.943 and 0.974 | S. cerevisiae deletion strains, locus YJL134W, strain LCB3, stronger effect = lower value 0.993 | S. cerevisiae deletion strains, locus YJL168C, strain set2, stronger effect = lower value 0.995 | S. cerevisiae deletion strains, locus YJL187C, strain SWE1 (second series), stronger effect = lower value 0.936 | S. cerevisiae deletion strains, locus YJR043C, strain POL32, stronger effect = lower value 0.982 | S. cerevisiae deletion strains, locus YJR066W, strain TOR1, stronger effect = lower value 0.912 | S. cerevisiae deletion strains, locus YJR075W, strain HOC1, stronger effect = lower value 0.978 | S. cerevisiae deletion strains, locus YKL009W, strain mrt4, stronger effect = lower value 0.968 | S. cerevisiae deletion strains, locus YKL068W, stronger effect = lower value 0.987 | S. cerevisiae deletion strains, locus YKL085W, strain MDH1 (second series), stronger effect = lower value 0.975 | S. cerevisiae deletion strains, locus YKL085W, strain MDH1, stronger effect = lower value 0.975 | S. cerevisiae deletion strains, locus YKL190W, strain CNB1, stronger effect = lower value 0.984 | S. cerevisiae deletion strains, locus YKR001C, strain vps1, stronger effect = lower value 0.99 | S. cerevisiae deletion strains, locus YLR039C, strain RIC1, stronger effect = lower value 1.01 | S. cerevisiae deletion strains, locus YLR058C, strain SHM2, stronger effect = lower value 0.986 | S. cerevisiae deletion strains, locus YLR102C, strain apc9, stronger effect = lower value 0.992 | S. cerevisiae deletion strains, locus YLR113W, strain HOG1, stronger effect = lower value 1.01 | S. cerevisiae deletion strains, locus YLR262C, strain YPT6, stronger effect = lower value 1.03 | S. cerevisiae deletion strains, locus YLR268W, strain sec22, stronger effect = lower value 0.918 | S. cerevisiae deletion strains, locus YLR330W, strain CHS5, stronger effect = lower value 0.988 | S. cerevisiae deletion strains, locus YLR342W, strain FKS1 (second series), stronger effect = lower value 1.05 | S. cerevisiae deletion strains, locus YLR371W, strain rom2, stronger effect = lower value 0.985 | S. cerevisiae deletion strains, locus YLR418C, strain cdc73, stronger effect = lower value 0.924 | S. cerevisiae deletion strains, locus YML016C, strain PPZ1, stronger effect = lower value 0.999 | S. cerevisiae deletion strains, locus YML032C, strain rad52, stronger effect = lower value 0.971 | S. cerevisiae deletion strains, locus YML124C, strain tub3, stronger effect = lower value 0.988 | S. cerevisiae deletion strains, locus YMR078C, strain ctf18, stronger effect = lower value 0.99 | S. cerevisiae deletion strains, locus YMR223W, strain ubp8, stronger effect = lower value 1.01 | S. cerevisiae deletion strains, locus YMR263W, strain SAP30, stronger effect = lower value 0.976 | S. cerevisiae deletion strains, locus YMR307W, strain GAS1, stronger effect = lower value 0.984 | S. cerevisiae deletion strains, locus YNL067W, strain RPL9B, stronger effect = lower value 0.968 | S. cerevisiae deletion strains, locus YNL128W, strain TEP1, stronger effect = lower value 0.975 | S. cerevisiae deletion strains, locus YNL153C, strain GIM3, stronger effect = lower value 0.976 | S. cerevisiae deletion strains, locus YNL183C, strain NPR1, stronger effect = lower value 0.899 | S. cerevisiae deletion strains, locus YNL233W, strain BNI4, stronger effect = lower value 0.974 | S. cerevisiae deletion strains, locus YNL250W, strain rad50, stronger effect = lower value 0.969 | S. cerevisiae deletion strains, locus YNL271C, strain bni1, stronger effect = lower value 0.987 | S. cerevisiae deletion strains, locus YNL298W, strain CLA4, stronger effect = lower value 0.993 | S. cerevisiae deletion strains, locus YNL307C, strain MCK1, stronger effect = lower value 0.983 | S. cerevisiae deletion strains, locus YNL322C, strain KRE1, stronger effect = lower value 0.988 | S. cerevisiae deletion strains, locus YNR052C, strain pop2, stronger effect = lower value 1.01 | S. cerevisiae deletion strains, locus YOL006C, strain TOP1, stronger effect = lower value 0.929 | S. cerevisiae deletion strains, locus YOL012C, strain htz1 1.65 | S. cerevisiae deletion strains, locus YOL147C, strain pex11, stronger effect = lower value 0.98 | S. cerevisiae deletion strains, locus YOR061W, strain CKA2, stronger effect = lower value 0.99 | S. cerevisiae deletion strains, locus YOR069W, strain VPS5, stronger effect = lower value 0.996 | S. cerevisiae deletion strains, locus YOR136W, strain idh2, stronger effect = lower value 0.998 | S. cerevisiae deletion strains, locus YOR144C, strain elg1, stronger effect = lower value 0.993 | S. cerevisiae deletion strains, locus YOR184W, strain ser1, stronger effect = lower value 0.954 | S. cerevisiae deletion strains, locus YOR231W, strain MKK1, stronger effect = lower value 0.983 | S. cerevisiae deletion strains, locus YOR316C, strain cot1, stronger effect = lower value 0.982 | S. cerevisiae deletion strains, locus YPL055C, strain LGE1, stronger effect = lower value 0.938 | S. cerevisiae deletion strains, locus YPL241C, strain CIN2, stronger effect = lower value 0.991 | S. cerevisiae deletion strains, locus YPL256C, strain CLN2, stronger effect = lower value 0.927 | S. cerevisiae deletion strains, locus YPR119W, strain clb2, stronger effect = lower value 0.99 | S. cerevisiae deletion strains, locus YPR141C, strain kar3, stronger effect = lower value 0.97 | S. cerevisiae deletion strains, locus YPR163C, strain tif3, stronger effect = lower value 0.979 | S. cerevisiae deletion strains, locus YPR167C, strain met16, stronger effect = lower value 0.989 | S. cerevisiae deletion strains, strain wtn01, stronger effect = lower value 0.98 | S. cerevisiae strains, strain wild type, stronger effect = lower value 0.991
